Assay results published in PubChem BioAssay (EPA / NIEHS).
Inconclusive results are not listed. Active and inactive are the calls of the source. The calls were made as follows: active = hit-call score of the fitted dose curve at least 0.9, where 1 is the maximum; inconclusive = response in the unintended direction; inactive = score below 0.9.

Target: human Ephrin type-B Receptor 1 (EphB1), EPHB1 (gene 2047) (UniProt P54762)
Assay: NVS_ENZ_hEphB1: NovaScreen (NVS) Enzymatic Assay for human Ephrin type-B Receptor 1 (EphB1) (AID 2283154)
Protocol: NVS_ENZ_hEphB1 is a biochemical, single-readout assay that uses extracted gene-proteins in a cell-free assay. Measurements were taken 1 hour after chemical dosing in a 384-well plate.NVS_ENZ_hEphB1 is one of one assay component(s) measured or calculated from the NVS_ENZ_hEphB1 assay. It is designed to make measurements of enzyme activity, a form of enzyme reporter, as detected with fluorescence intensity signals by Fluorescence and electrophoretic mobility shift technology.Data from the assay component NVS_ENZ_hEphB1 was analyzed into 1 assay endpoint. This assay endpoint, NVS_ENZ_hEphB1, was analyzed in the positive analysis fitting direction relative to DMSO as the negative control and baseline of activity. Using a type of enzyme reporter, loss-of-signal activity can be used to understand changes in the enzymatic activity as they relate to the gene EPHB1. Furthermore, this assay endpoint can be referred to as a primary readout, because this assay has produced multiple assay endpoints where this one serves a enzymatic activity function. To generalize the intended target to other relatable targets, this assay endpoint is annotated to the kinase intended target family, where the subfamily is receptor tyrosine kinase.
Binding assays used specific radioligands (tritiated, iodinated) with non-radioactive competitive displacement ligands in agonist or antagonist protocols (as indicated) and various reference compounds and inhibitors to titrate specific binding to receptors and transporters. Most enzyme assays (CYPs, kinases, phosphatases, proteases, HDACs) used recombinant protein and specific substrates (fluorescence mostly, some colorimetric and radioactive) and inhibitors, followed by a biochemical separation of substrate and product. All assays for the biochemical HTS were initially run in duplicate at a single concentration (10 uM for CYP450 assays and 25 uM for all others). […] Each assay was run with positive and negative controls, and concurrent controls on every plate. The follow-up (secondary) screen tested active chemical-pairs in concentration series, as well as a few additional assays not tested in the primary screen, some selected negative inactives, and several cases re-run in the concentration series for confirmatory purposes.

Sequence of human Ephrin type-B Receptor 1 (EphB1), EPHB1 (gene 2047) (P54762 whole entry, looked up): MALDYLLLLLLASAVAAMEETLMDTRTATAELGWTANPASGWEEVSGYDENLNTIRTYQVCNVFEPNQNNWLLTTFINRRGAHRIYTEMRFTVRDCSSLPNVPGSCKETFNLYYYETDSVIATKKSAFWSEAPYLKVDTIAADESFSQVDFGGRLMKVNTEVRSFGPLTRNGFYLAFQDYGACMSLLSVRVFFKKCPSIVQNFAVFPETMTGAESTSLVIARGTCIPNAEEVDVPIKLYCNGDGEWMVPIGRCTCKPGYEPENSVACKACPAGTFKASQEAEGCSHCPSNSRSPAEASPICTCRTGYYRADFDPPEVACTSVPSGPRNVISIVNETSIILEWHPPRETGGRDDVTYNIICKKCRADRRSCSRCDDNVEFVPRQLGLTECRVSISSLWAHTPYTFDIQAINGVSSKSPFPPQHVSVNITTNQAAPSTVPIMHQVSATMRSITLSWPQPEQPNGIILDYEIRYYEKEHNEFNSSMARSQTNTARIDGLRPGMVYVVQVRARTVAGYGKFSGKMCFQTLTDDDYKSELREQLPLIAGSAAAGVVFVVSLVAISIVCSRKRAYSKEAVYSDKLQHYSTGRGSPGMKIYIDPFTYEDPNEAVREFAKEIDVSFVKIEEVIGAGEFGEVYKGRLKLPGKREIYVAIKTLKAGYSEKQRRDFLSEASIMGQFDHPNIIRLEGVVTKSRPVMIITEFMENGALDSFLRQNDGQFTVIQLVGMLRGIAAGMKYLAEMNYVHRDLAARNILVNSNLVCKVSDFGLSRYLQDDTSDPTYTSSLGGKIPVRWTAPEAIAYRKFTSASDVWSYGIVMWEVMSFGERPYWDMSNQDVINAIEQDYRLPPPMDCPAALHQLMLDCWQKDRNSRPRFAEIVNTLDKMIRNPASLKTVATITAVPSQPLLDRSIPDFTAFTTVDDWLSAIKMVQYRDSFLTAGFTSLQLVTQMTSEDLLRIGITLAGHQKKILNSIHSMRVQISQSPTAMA

Compound | outcome
CN=C=S | inactive
C=CCOC(=O)C(C)(C)OC(=O)c1cc(-n2c(=O)cc(C(F)(F)F)n(C)c2=O)ccc1Cl | inactive
CC1(C)C(C=C(Cl)Cl)C1C(=O)OC(C#N)c1cccc(Oc2ccccc2)c1 (stereo not given) | inactive
CCOC(=O)C(C)OC(=O)c1cc(Oc2ccc(C(F)(F)F)cc2Cl)ccc1[N+](=O)[O-] (stereo not given) | inactive
CN/C(=N\[N+](=O)[O-])NCc1cnc(Cl)s1 | inactive
Cc1c(COC(=O)[C@@H]2[C@H](/C=C(\Cl)C(F)(F)F)C2(C)C)cccc1-c1ccccc1 | inactive
Clc1nc(Cl)nc(Nc2ccccc2Cl)n1 | inactive
CCOP(=O)(OCC)Oc1nc(Cl)c(Cl)cc1Cl | inactive
O=C(Nc1ccccc1-c1ccc(Cl)cc1)c1cccnc1Cl | inactive
CC1(C)C(C(=O)OC(C#N)c2cccc(Oc3ccccc3)c2)C1(C)C (stereo not given) | inactive
COC(=O)N(C(=O)N1CO[C@@]2(C(=O)OC)Cc3cc(Cl)ccc3C2=N1)c1ccc(OC(F)(F)F)cc1 | inactive
Cc1nc(N(C)C)nc(OC(=O)N(C)C)c1C | inactive
Cc1ccc(N=CN(C)C=Nc2ccc(C)cc2C)c(C)c1 | inactive
CNC(=O)N(C)c1nnc(C(C)(C)C)s1 | inactive
Nc1c(Cl)c(F)nc(OCC(=O)O)c1Cl | inactive
